These sequences were tested against FTL (assay: pooled miR-30 sensor sort-seq; sequence = guide strand). Settings: shRNA.
TAGGAAGTGAGTCTCCAGGAAG was tested, and the sensor-assay potency score (higher = more potent) was -1.72.
Work on TTTCGAAGAGATACTCGCCCAG yielded a sensor-assay potency score (higher = more potent) of -0.301.
TCCAGAGCCACATCATCGCGGT gave a sensor-assay potency score (higher = more potent) of -0.991.
With TCTTGATAAGCTTCACTTCCTC the sensor-assay potency score (higher = more potent) was -0.871.
In the case of TTCAGGAGACGCTCGTAGCCCT, the sensor-assay potency score (higher = more potent) is reported as -0.927.
For TTCACTTCCTCATCTAGGAAGT, the sensor-assay potency score (higher = more potent) was -0.832.
Work on TTGATGTCCTGGAAGAGAGCGC yielded a sensor-assay potency score (higher = more potent) of -0.331.
TTCTCCTCGGCCAATTCGCGGA gave a sensor-assay potency score (higher = more potent) of -1.13.
TTTGCATCTTCAGGAGACGCTC showed a sensor-assay potency score (higher = more potent) of -0.792.
TTCAGCTGGCTTCTTGATGTCC gave a sensor-assay potency score (higher = more potent) of -0.855.
With TTCGAAGAGATACTCGCCCAGC the sensor-assay potency score (higher = more potent) was -0.73.
TTGCATCTTCAGGAGACGCTCG showed a sensor-assay potency score (higher = more potent) of -0.127.
Sequence TTTTACCCCACTCATCTTCAGC has a sensor-assay potency score (higher = more potent) of -1.2.
TTGATAAGCTTCACTTCCTCAT gave a sensor-assay potency score (higher = more potent) of -0.312.
TACCCCACTCATCTTCAGCTGG showed a sensor-assay potency score (higher = more potent) of -0.815.
TTTTTCTCCAGGGCCATGGCAG was tested, and the sensor-assay potency score (higher = more potent) was -1.05.
With ATGAAGATCCAAAAGGGCCTGG the sensor-assay potency score (higher = more potent) was -0.154.
With TCGCGGTCGAAATAGAAGCCCA the sensor-assay potency score (higher = more potent) was -1.25.
TGATAAGCTTCACTTCCTCATC gave a sensor-assay potency score (higher = more potent) of -1.37.
ATCTAGGAAGTGAGTCTCCAGG gave a sensor-assay potency score (higher = more potent) of -1.73.
For TTCCAGAGCCACATCATCGCGG, the sensor-assay potency score (higher = more potent) was -0.592.
For TTGACCAGGCTGTTGACGGCTG, the sensor-assay potency score (higher = more potent) was -0.48.
TAAGCTTCACTTCCTCATCTAG gave a sensor-assay potency score (higher = more potent) of -0.516.
Also: reference of the scale not given here.
